An excerpt weighted towards active compounds, which were near 2.8% of everything screened.
Peg3 promoter = reduces Peg3 promoter-driven luciferase expression in HeLa; 1.7% of 360,000 active; HeLa PEG-Prom luciferase reporter, luminescence, overnight; inhibition, % at 20 µM; AID 588405;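 active = inhibition of at least 50% at 20 µM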
Shn3 3UTR inh = reduces Shn3 3'UTR luciferase signal in osteoblasts; inhibition, % at 12.5 µM; Clone20 osteoblast Shn3 3'UTR firefly luciferase, 24 h; 0.52% of 360,000 active; AID 588674;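 active = mean inhibition of at least 75% with every replicate also reaching 75%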
HIF-2a inh = blocks HIF-2a reporter activity; 786-0 RCC cells HIF-2a reporter, luciferase luminescence, overnight; inhibition, % at 18.8 µM; 0.72% of 360,000 active; AID 624352;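 active = inhibition of the luminescence signal of 40% or more relative to plate controls, in a single-dose primary screen at 18.75 µM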
CF NFkB inh = inhibitors of cystic fibrosis induced NF-kB. KKLEB NF-kB-GFP reporter, PAF-induced, GFP fluorescence overnight. inhibition, % at 5 µM. 0.86% of 360,000 active. AID 588850;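 active = at least 50% inhibition at 5 µM, scaled per plate between neutral and stimulator controls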;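 also: PAF is a Pseudomonas aeruginosa culture filtrate used as stimulus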
TRPM1 prom inh = MITF TRPM1 promoter inhibition in SK-MEL-5 cells; SK-MEL-5 TRPM1 promoter luciferase, 24 h; inhibition, % at 12.5 µM; 0.83% of 330,000 active; AID 488899;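 active = mean inhibition across replicates of 60% or more, whatever share of single replicates reaches that level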
KKLEB tox = counter-screen for CF NF-kB inhibitors: cytotoxicity; 0.36% of 360,000 active; AID 602141; KKLEB CF airway cells viability, ATPlite luminescence, overnight; hits give low values; cells stimulated with P. aeruginosa culture filtrate; activity change (cytotoxicity), % at 5 µM;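 active = corrected activity change at or below -50% at 5 µM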
A number is an active result; i = inactive; nt = no result shown.

SMILES	Peg3 promoter	Shn3 3UTR inh	HIF-2a inh	CF NFkB inh	TRPM1 prom inh	KKLEB tox
O=C(COC(=O)c1ccccc1Nc1ccc(SC(F)F)cc1)NCc1ccco1	i	i	i	i	i	i
COc1ccc(Cl)cc1C(=O)Nc1ccc(NC(C)=O)cc1	i	i	i	i	i	i
CC(C)=CCC[C@H](C)C[C@@H]1Cc2[nH]c(=S)[nH]c(=O)c2[C@@H](c2ccc(F)cc2)O1	nt	nt	i	nt	nt	nt
COc1ccc(-c2nn(-c3ccccc3)cc2/C=N/N2C(=O)CSC2=S)cc1	57	i	43	i	104	i
CCOc1ccc(-n2nnnc2-c2nc3ccccc3s2)cc1	i	i	i	70	i	-70
O=C(CNCCc1ccc(F)cc1)Nc1cc(F)ccc1F	i	i	i	i	i	i
c1csc(CCNc2ncnc3sc4c(c23)CCC4)c1	i	88	i	i	i	i
COc1ccc(C(=O)CC(CC(=O)c2ccc(OC)cc2)C(=O)O)cc1	i	i	i	i	i	i
Cc1ccc(COc2ccc(-c3nnco3)cc2)cc1	i	i	i	i	i	i
NC(=O)CN1CCN(CCN2C(=O)c3cccc4cccc(c34)C2=O)CC1	i	i	i	i	i	i
O=[N+]([O-])c1ccccc1/C=C/C=N/Nc1nc(N2CCCCC2)nc(N2CCCCC2)n1	i	i	i	i	i	i
COc1cccc(/C=N/NC(=O)CN2CC(c3ccccc3)CC2=O)c1OC (stereo not given)	i	i	i	i	93.9	i
CCCCn1c(N)c(N(CCOC)C(=O)c2cc(C)oc2C)c(=O)[nH]c1=O	i	i	i	i	i	i
O=C(Nc1ccc(Oc2c(F)c(F)c(F)c(F)c2F)cc1)OC1CCN2Cc3ccccc3N=C12 (stereo not given)	109	i	i	i	62	i
CC(C)(C)c1ccc(Oc2ccc(N)cn2)cc1	i	i	77	i	nt	i
CCOc1cc(/C=C2\C(=O)ON=C2c2ccccc2)cc(Br)c1O	i	i	79	i	i	i
COc1ccc(-c2ccccc2NC(=O)C2CCCN(Cc3ccc(C)o3)C2)cc1 (stereo not given)	i	i	i	i	i	i
NC(Cc1ccccc1)c1csc(Nc2ccc(C(=O)c3ccccc3)cc2)n1 (stereo not given)	66.3	i	i	i	nt	i
CC(C)C1C(=O)N(Cc2cn(Cc3ccco3)nn2)CCS(=O)(=O)N1Cc1ccc(-c2ccccc2)cc1 (stereo not given)	i	i	i	i	nt	i
CCN(CC)CCNCC(O)(c1ccc(Cl)cc1)c1ccc(Cl)cc1	i	i	i	i	i	i
CCN(CC)CCNC(=S)Nc1ccc2nc(N3CCCC3)cc(C)c2c1	i	i	i	i	i	i
CCCC(=O)N(CCN1CCOCC1)c1nc2c(F)cc(F)cc2s1	i	i	i	i	i	i
COc1ccc(/C=N/N2C(=O)CSC2=S)cc1	i	i	i	i	i	i
Cc1ccc(C)c(NC(=S)NC(NC(=O)Cc2ccccc2)C(Cl)(Cl)Cl)c1 (stereo not given)	84	i	i	i	i	i
Cc1c(Cl)cccc1Nc1n[nH]c(=S)s1	101.1	i	i	i	i	i
SMILES	Peg3 promoter	Shn3 3UTR inh	HIF-2a inh	CF NFkB inh	TRPM1 prom inh	KKLEB tox
CN(C)CCCN1C(=O)c2cccc3c([N+](=O)[O-])ccc(c23)C1=O	91	i	i	i	i	i
Cc1ccc(Sc2ncccc2[N+](=O)[O-])cc1	i	i	i	i	i	i
COc1ccc(CC(N)c2csc(NC(=O)NCc3ccccc3)n2)cc1 (stereo not given)	i	i	i	i	nt	i
Cc1[nH]c(=O)sc1C(=O)NCc1ccc([N+](=O)[O-])cc1	i	i	i	i	nt	i
O=[N+]([O-])c1ccc(N/N=C/c2sc(N3CCOCC3)nc2-c2ccccc2)c(S(=O)(=O)Nc2ccc(Cl)cc2)c1	54	91	i	i	72	i
CS(=O)(=O)c1ccc(C(=O)Nc2ccc(N3CCOCC3)cc2)c(Cl)c1	i	i	i	i	i	i

From PubChem
